Assay outcomes as filed in PubChem BioAssay.
Hits are enriched below; roughly 7.9% of the tested compounds scored in any of these assays.
HCMV inh – qHTS Assay for inhibitors of the human cytomegalovirus (HCMV); HFF cells, HCMV-luciferase reporter, 72 h; hits give low values; activity change, negative = inhibition, % at 57.5 µM; 4.5% of 410,000 active; AID 1259415, 2018; in the data active means activity change below about -60%; inconclusive means no clear call, values can overlap the other calls; inactive means above about -39%
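HFF cells seeded 16 h at 37C, treated with compounds, infected with luciferase-reporter HCMV at MOI 1 PFU/cell; luciferase read at 72 h post infection, normalized to buffer-only and Salinomycin controls.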
Marburg entry inh – qHTS for inhibitors of binding or entry into cells for Marburg Virus; Marburg virus pseudotyped entry inhibition, cell reporter; Potency, µM (doses to about 37.8 µM), for inactives: at the top dose activity change, negative = inhibition, most hits filed as inhibitors; 1.8% of 300,000 active; AID 540276, 2011; calls by dose curve; tested in HEK293 cells; further: potency means the concentration at half of the fitted maximal effect
HCV inh – qHTS Assay for Inhibitors of Hepatitis C Virus (HCV) | Huh7.5.1 HCVcc-Cre infection, luciferase reporter, 44 h | Potency, µM (series often up to 41.8 µM), without a hit: at the highest dose activity change, negative = inhibition, hits mostly inhibitors | 3.4% of 340,000 active | AID 651820, 2012; active means well fitted inhibition curve with a large enough effect; inconclusive means small, poorly fitted or top-dose-only effect, or another doubt; inactive means no such curve, though single readings can be large or run the other way; further: potency means the concentration at half of the fitted maximal effect
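HCVcc-Cre virus at an moi near 0.5 was added right after compound to cells cultured 4 h from seeding (1,000 cells/well). Luciferase activity was determined 44 h later, 15 min after substrate addition at RT.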
FMDV inh – High Throughput Screening for Foot and Mouth Disease Virus Antivirals; FMDV antiviral cell-based qHTS; Potency, µM (doses to about 57.9 µM), inactives show at the top dose activity change, negative = inhibition, usual class: inhibitors; 1.2% of 410,000 active; calls by dose curve; tested in HEK293T cells; further: read-out not given here; potency means the concentration at half of the fitted maximal effect; nearly all actives have a fitted effect of over 45% in size
LASV entry inh – qHTS for Inhibitors of binding or entry into cells for Lassa Virus. Lassa virus pseudotype entry inhibition, cell reporter. Potency, µM (highest dose often 37.9 µM), without a hit: at the top dose activity change, negative = inhibition, hits mostly inhibitors. 1.2% of 300,000 active. AID 540256, 2011; calls by dose curve; tested in HEK293 cells; further: potency means the concentration at half of the fitted maximal effect; nearly all actives have a fitted effect of over 50% in size
An asterisk follows results filed as active; ? = inconclusive; nt = no result shown; ! = repeats disagree; [ ] = remark or other dose. On the % scale 0 is the no-effect control and ±100 the full control effect.

SMILES | HCMV inh | Marburg entry inh | HCV inh | FMDV inh | LASV entry inh
OCC1(CCOc2ccccc2)CCN(Cc2ccc(OC(F)F)cc2)CC1 | 12.9 | ? | 12.6µM* | -23.8% | -14.5%[46.1 µM]
O=C(c1ccccc1C(=O)N1CCN(c2ccccc2)CC1)N1CCN(c2ccccc2)CC1 | -14.0 | -2.3% | 2.1% | -23.5% | ?
Cc1cccc(N2CCN(C(=O)c3c(Cl)cnn3C)CC2)c1C | 27.3 | ? | ? | ? | 11.2µM*
CC1=Nc2cc(C(=O)NC(C)C)ccc2Sc2ccc(C)cc21 | -76.9* | ? | nt | -18.2% | 2.8%[46.1 µM]
COCc1c(C(=O)N2CCN(C(C)C)CC2)cnn1-c1nccc(-c2cc(C)sc2C)n1 | nt | nt | nt | -9.6% | nt
COc1cc(CNCCN2CCOCC2)ccc1OCc1cccc(Cl)c1 | -16.2 | ? | 8.91µM* | -10.6% | ?
CC(Oc1ccc(Br)cc1)C(=O)Nc1nc(-c2ccccn2)cs1 (stereo not given) | -87.5* | ? | 11.2µM* | 39.8µM* | ?
COc1ccccc1NC(=O)N1CCN(c2ccnc3cc(Cl)ccc23)CC1 | -67.0* | ? | ? | ? | -22.5%
CCN1CCN(c2nc(Nc3ccc(C)c(C)c3)nc(N)c2[N+](=O)[O-])CC1 | -6.0 | 16.4µM* | 0.5% | 1.6% | -3.6%
O=P(Cc1cc(Br)cc(Br)c1OCCO)(c1ccccc1)c1ccccc1 | -5.4 | ? | -5.1% | 0.0% | ?
CC/C(=N/Nc1cccc(Cl)c1)c1cnnc(SC)n1 | -15.1 | 2.8% | ? | -22.8% | ?
CCOc1cc(CNc2ccc(N3CCCCC3)cc2)cc(Br)c1OCC(=O)NC(C)(C)C | -3.9 | -29.9% | ? | 31.6µM* | -13.4%
O=C(O)Cn1c(CCS(=O)(=O)c2ccc(Br)cc2)nc2ccccc21 | -13.0 | 5.4%[46.1 µM] | 21.1% | -1.1% | 1.3%
Cc1ccc(NC(=O)C2CCN(S(=O)(=O)c3ccc4[nH]c5c(c4c3)CCCCC5)CC2)cc1 | 0.0 | nt | nt | -23.6% | -7.2%[46.1 µM]
CCN(CC)S(=O)(=O)c1ccc(N2CCOCC2)c(NC(=O)c2cc(=O)[nH]c3ccccc23)c1 | -18.2 | ? | 3.4% | -8.6% | 7.8%
CCCN(c1ccc(C(C)C)cc1)S(=O)(=O)c1ccc2c(c1)CCN2C(=O)CC | -11.5 | ? | nt | 0.0% | ?
CCOC(=O)Cn1c(S(=O)(=O)Cc2ccccc2)nc2ccccc21 | 5.8 | 0.5% | 0.8% | -6.2% | 5.0%
CC(C)N=c1cc2n(-c3ccc(Cl)cc3)c3ccccc3nc-2cc1Nc1ccc(Cl)cc1 | -63.6* | nt | -11.5% | -13.8% | nt
O=C(Nc1ccccc1)OCCN1CCN(Cc2ccccc2)CCC1=O | -11.3 | 32.7% | -8.0% | -16.0% | -9.6%
COc1ccc(C(CNC(=O)c2cccc(NS(=O)(=O)c3ccccc3)c2)N2CCCC2)cc1 (stereo not given) | 57.9 | nt | -21.6% | -4.9% | nt
COC(=O)c1cccnc1-n1c(=O)c2cccnc2n(Cc2cccc([N+](=O)[O-])c2)c1=O | -85.8* | nt | -3.5% | -16.0% | nt
CC(=O)N1c2ccc(S(=O)(=O)NCC3CCC(C(=O)Nc4cccc(C)c4)CC3)cc2CC1C (stereo not given) | 37.6 | nt | nt | -17.1% | -12.7%[46.1 µM]
CCc1nc2ccc(C(=O)N3CCN(c4cc(C)ccc4C)CC3)cc2nc1CC | -33.4 | nt | ? | -25.1% | 8.3%[46.1 µM]
COc1ccc(CN2CCN(Cc3ccc4ccccc4c3)CC2)cc1OC | -64.9* | ? | ? | ? | ?
COc1ccc(CN2CCOc3ccc(CN4CCC(O)CC4)cc3C2)c(OC)c1OC | nt | nt | nt | -5.9% | nt
SMILES | HCMV inh | Marburg entry inh | HCV inh | FMDV inh | LASV entry inh
Cc1cnc(C(=O)N2CCN(S(=O)(=O)c3ccc(F)c(F)c3F)CC2)cn1 | 15.4 | nt | 12.7% | -13.9% | nt
Cc1ccc2c(c1)N(C)/C(=C/c1cccc[n+]1CCO)S2 | -97.1* | nt | ? | ? | nt
CC(C)Cn1c(=O)c2sccc2n2c(CCCC(=O)NC3CCCCC3)nnc12 | ? | nt | nt | -1.6% | -1.6%[46.1 µM]
Nc1c(S(=O)(=O)c2ccccc2)c2nc3ccccc3nc2n1/N=C/c1cccc(O)c1 | -101.1* | -15.8% | 14.1µM* | -27.4% | -0.2%
c1ccc2c(c1)ccc1[nH]c3c(c12)CCCC3 | 57.0 | 0.501µM* | ? | -3.5% | 0.631µM*
C=CCOc1ccc(CNc2nccs2)cc1OC | 13.0 | 8.4% | 10µM* | 7.3% | 6.8%
COC(=O)c1cc2c(cc1NC(=O)c1cnn(-c3ccccc3)c1-n1cccc1)OCO2 | 0.8 | -6.4%[46.1 µM] | nt | 1.8% | 16.2%[46.1 µM]
Cc1ccc2c(C)c(C(=O)Nc3ccc(S(=O)(=O)Nc4onc(C)c4C)cc3)oc2c1 | -30.3 | 4.7%[46.1 µM] | 0.501µM* | -11.0% | -10.9%[46.1 µM]
CCOc1ccc(/C=N/NC(=O)Cc2ccccc2)cc1CN1CC2CC(C1)c1cccc(=O)n1C2 (stereo not given) | -33.2 | -6.4% | 7.94µM* | -3.0% | nt
CN(C)CC(=O)N1c2ccccc2Sc2ccc(Cl)cc21 | -63.7* | -18.1%[46.1 µM] | ? | -10.5% | 0.8%
O=C(O)CCCN1C(=O)/C(=C/c2ccncc2)SC1=S | -61.4* | ? | ? | -24.8% | ?
O=C(O)CCCCCN1C(=O)/C(=C/c2ccncc2)SC1=S | -77.3* | ? | 4.8% | -24.5% | 0.0%
O=C(Nc1ncccc1O)c1c(O)c2ccccc2[nH]c1=O | -76.7* | nt | -0.3% | -0.1% | nt
Cc1nc2ccccc2c(=O)n1N(c1ccccc1)c1ccccc1 | -68.0* | nt | ? | -17.7% | nt
Cc1ccc(Cl)cc1-n1ncc2c(N3CCCCCC3)ncnc21 | -35.3 | nt | nt | 20µM* | ?
Fc1ccc(-c2ncn(C3CCNCC3)c2-c2ccnc(Oc3ccc4c(c3)OCO4)n2)cc1 | nt | nt | nt | nt | 12.5µM*
CC(Sc1nc2ccccc2c(=O)n1C)C(=O)Nc1ccc2c(c1)OCCO2 (stereo not given) | -80.1* | nt | 10µM* | ? | nt
O=C(COc1ccc(Br)cc1)Nc1ccc(C(=O)OC2CCCCC2)cc1 | 6.3 | nt | nt | -4.6% | 3.3%[46.1 µM]
O=C(Nc1ncc(Cc2ccc(SC(F)F)cc2)s1)c1ccc(OC(F)F)cc1 | -86.4* | 5.62µM* | ? | ? | ?
O=C(N1CCN(c2ccc(F)cc2)CC1)C1(c2cccs2)CCOCC1 | -31.9 | -2.8% | -15.0% | 0.0% | -1.7%
O=C1N/C(=C/c2ccc(N3CCOCC3)o2)C(=O)N1c1cccc(Cl)c1 | -100.4* | ? | ? | -16.8% | -29.9%
